# Measurements reported in PubChem BioAssay AID588342 (National Center for Advancing Translational Sciences (NCATS), 2011).
# Hit rate of the full screen: of about 360,000 compounds, about 25,000 (6.9%) were called active. About 9% were inconclusive and are not listed. Calls come from the whole dose curve; as a rule, active = well fitted inhibition curve with a large enough effect; inconclusive = small, poorly fitted or top-dose-only effect; inactive = flat fitted curve, though single readings scatter. Only a selection was taken, and actives are over-represented in it overall.
# Target: Luciferin 4-monooxygenase (Photinus pyralis) (UniProt P08659)
# Sequence (P08659 whole entry, looked up): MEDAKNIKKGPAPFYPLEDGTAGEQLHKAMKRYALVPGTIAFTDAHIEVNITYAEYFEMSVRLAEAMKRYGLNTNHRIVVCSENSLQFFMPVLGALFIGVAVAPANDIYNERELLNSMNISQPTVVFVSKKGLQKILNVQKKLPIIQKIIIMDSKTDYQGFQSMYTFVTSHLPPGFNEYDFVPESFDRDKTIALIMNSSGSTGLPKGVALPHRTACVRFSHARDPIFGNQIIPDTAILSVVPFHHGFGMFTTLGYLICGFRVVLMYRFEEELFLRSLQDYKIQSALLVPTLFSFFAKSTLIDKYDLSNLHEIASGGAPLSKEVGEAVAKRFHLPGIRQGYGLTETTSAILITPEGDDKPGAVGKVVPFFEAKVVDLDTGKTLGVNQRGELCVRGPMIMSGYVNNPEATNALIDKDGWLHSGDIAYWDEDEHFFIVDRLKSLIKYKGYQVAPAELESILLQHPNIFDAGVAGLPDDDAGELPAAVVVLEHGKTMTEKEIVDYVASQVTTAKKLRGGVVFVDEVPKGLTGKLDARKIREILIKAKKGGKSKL
# Assay: qHTS profiling assay for firefly luciferase inhibitor/activator using purifed enzyme and Km concentrations of substrates (counterscreen for miR-21 project); note: nearly all actives have a fitted effect of over 55% in size;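 for activity change, negative = inhibition: plate controls were vehicle for no effect and reference inhibitor for full effect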
# Conditions: purified FLuc, luminescence inhibition; series mostly up to 57.5 µM; activity change, negative = inhibition: at the top concentration
# In short: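 Purified P. pyralis luciferase (10nM final) with 10uM D-luciferin and 10uM ATP (Km levels) in 50mM Tris acetate pH 7.5, 10mM Mg acetate, 0.01% Tween-20, 0.05% BSA; qHTS 6-point titration, ~60 µM downward; luminescence read.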
# Potency is the fitted concentration of half-maximal effect.
Structure (SMILES),"activity change, negative = inhibition",Potency
CC(CO)N1CCS(=O)(=O)CC1 (configuration not stated),5.19% (inactive),
CC(=O)c1ccc(NC(=O)Cn2c(=O)oc3ccccc32)cc1,-1.43% (inactive),
CCCn1c(=N)c(C(=O)NCc2ccccc2)cc2c(=O)n3cccc(C)c3nc21,-0.698% (inactive),
COc1cccc(COc2ccc(N(C)S(=O)(=O)c3ccccc3)cc2)c1,2.39% (inactive),
CC1Cc2cc(S(=O)(=O)CCC(=O)NCc3ccc(Cl)cc3)ccc2N1C(=O)C1CC1 (configuration not stated),-4.82% (inactive),
O=C(c1nnc(-c2ccc(Cl)cc2)o1)C1CCCC1,,5.36 µM (active)
CN(C)CCn1c(=S)[nH]c2ccc(Cl)cc2c1=O,-0.113% (inactive),
Cc1ccc(S(=O)(=O)NCCC(=O)NCc2ccc(Cl)cc2)cc1C,1.46% (inactive),
Cc1onc(-c2ccccc2)c1C(=O)Nc1ccccc1C#N,9.37% (inactive),
O=C(OCC(=O)N1CCCC1)c1ccc(Cl)nc1,2.43% (inactive),
COC(=O)c1ccc(OC(=O)c2cnccn2)cc1,-6.6% (inactive),
COC(=O)c1c(NC(=O)CCCOc2ccccc2)sc2c1CCC(C)C2 (configuration not stated),1.24% (inactive),
CC1=CC2=NC(=O)/C(=C/c3coc4ccccc4c3=O)C(=N)N2O1,-16.2% (inactive),
C/C(=C\C(=O)c1ccccc1)Nc1cccc(O)c1,,3.38 µM (active)
COc1ccc(C(=O)Nc2ccccc2C(=O)N/N=C/c2ccccc2OC)cc1,,0.0757 µM (active)
Cc1ccc(-c2ccc(=O)n(CC(=O)NCCCN3CCCCC3)n2)cc1,1.61% (inactive),
O=C(O)c1ccc(/C=N/NC(=O)c2ccc(Br)cc2)cc1,,15.1 µM (active)
COc1ccc(Br)cc1C1CC(=O)Nc2c1c(C)nn2-c1nc(C)cc(C)n1 (configuration not stated),-8.06% (inactive),
O=S(=O)(NC1CC1)c1ccc(F)c(F)c1,-2.04% (inactive),
O=C(CCn1ccc2cc(S(=O)(=O)N3CCCC3)ccc21)NCc1cccc(Cl)c1,-7.4% (inactive),
CCOC(=O)c1c(NC(=O)CSc2cn(CCNC(=O)c3cccc(C(F)(F)F)c3)c3ccccc23)sc2c1CCC2,4.53% (inactive),
Cc1cc(C)cc(NC(=O)CSc2nc(=O)n(CCN3CCOCC3)c3c2CCC3)c1,-2.95% (inactive),

Structure (SMILES),"activity change, negative = inhibition",Potency
CN(C(=O)CSc1nnc(C2CC2)n1C)C1CCCc2ccccc21 (configuration not stated),1.86% (inactive),
Cc1cc(N2CCN(c3cccc(C(F)(F)F)c3)CC2)n2nc(-c3ccccc3)nc2n1,-0.73% (inactive),
COc1cccc(CNC(=O)c2ccc3c(c2)N(Cc2ccc(C(F)(F)F)cc2)C(=O)c2ccccc2S3)c1OC,-4.21% (inactive),
CCc1nnc(NC(=O)c2cc(S(=O)(=O)N3CCCCC3)ccc2C)s1,3.35% (inactive),
CCOc1ccc2nc(N(CCN(C)C)C(=O)c3ccc4ccccc4c3)sc2c1,0.783% (inactive),
O=C(Oc1ccc(-c2nc(-c3ccccn3)no2)cc1)c1ccccc1,,0.301 µM (active)
CCOc1ccc(OCC)c(NC(=O)CN(c2ccc(C)cc2)S(=O)(=O)c2c(C)n[nH]c2C)c1,-2.42% (inactive),
c1c2c(cc3sc(N4CCCCC4)nc13)OCCO2,,0.213 µM (active)
O=c1c2c(nc3nc[nH]n13)CCC2,-0.341% (inactive),
O=C(CCN1CCCO1)N1CCCC(N2CCN(c3cccc(C(F)(F)F)c3)CC2)C1 (configuration not stated),2.52% (inactive),
CCOc1ccccc1CNCc1c(C(=O)O)c(C)n(Cc2ccc(C)cc2)c1C,-2.11% (inactive),
O=C1NC(Nc2nc3ccccc3s2)(C(F)(F)F)C(=O)N1C1CCCCC1 (configuration not stated),0.553% (inactive),
CCCCC(=O)Nc1nnc(S(=O)(=O)N(C)Cc2ccco2)s1,1.16% (inactive),
CC1CCN(c2nc3ccc(C(=O)N4CCN(c5ccccc5)CC4)cc3s2)CC1,,23.9 µM (active)
c1ccc2sc(NN=C3CCCC3)nc2c1,,2.69 µM (active)
CC(C)(C)OC(=O)NCCCCCNC(=O)c1nc[nH]c1C(=O)NCc1ccccc1,-15.1% (inactive),
Cc1ccc2nc(Nc3ccccc3O)nc(-c3ccccc3)c2c1,5.48% (inactive),
Cc1ccc(-c2nn(-c3ccccc3)cc2/C=N/NC(=O)c2ccc3c(c2)OCO3)cc1,,4.26 µM (active)
CCOC(=O)CCCNC(=O)COC(=O)/C=C/c1ccc2c(c1)OCO2,-6.33% (inactive),
Nc1ccc(N=Nc2ccccc2Cl)c(N)n1,,6.01 µM (active)
Clc1ccc2nc(CSc3ccccc3)cn2c1,,0.849 µM (active)
CCS(=O)(=O)C1=NSC2=NC(=O)/C(=C\c3ccc(OS(=O)(=O)c4ccccc4)cc3)C(=N)N21,-9.36% (inactive),

Structure (SMILES),"activity change, negative = inhibition",Potency
CCOC(=O)C1=C(N)N2C(=O)C(C)SC2=C(C(=O)OCC)C1c1cc(OC)c(OC)c(OC)c1 (configuration not stated),-0.321% (inactive),
CC(=O)C1(C)N(O)C(C)(C)C(c2cccs2)=[N+]1[O-] (configuration not stated),,0.301 µM (active)
COc1ccc(CN(C)Cc2nc3cc(OC)c(OC)cc3c(=O)[nH]2)c(OC)c1,0.629% (inactive),
COc1ccc(-c2cn3c(C)c(C(=O)Nc4cc(C)cc(C)c4)sc3n2)cc1,-3.09% (inactive),
CN(Cc1ccccc1)C(=O)c1cc2c(=O)n(C)c3ccccc3c2s1,-13.9% (inactive),
CCOc1ccc(S(=O)(=O)Nc2ccc3oc4c(c3c2)CC(C)CC4)cc1 (configuration not stated),-12.4% (inactive),
CCC(=O)c1ccc(OC(=O)/C=C/c2cc(OC)c(OC)c(OC)c2)cc1,-18.9% (inactive),
COc1cccc(NC(=O)CN(C)C(=O)CSCc2nc3scc(-c4cccs4)c3c(=O)[nH]2)c1,-4.25% (inactive),
COc1cc([N+](=O)[O-])ccc1NC(=O)CN1CCCC1,-1.25% (inactive),
COCCn1c(CCC(=O)Nc2cc(C)ccc2C)nc2cccnc21,-0.522% (inactive),
O=C(Cc1cccs1)Nc1ccc([N+](=O)[O-])cc1,-12.9% (inactive),
CCc1ccc(NC(=O)C2CCCN2S(=O)(=O)c2ccc3nc(-c4ccccc4)[nH]c3c2)cc1 (configuration not stated),-18.6% (inactive),
COc1ccc(OC)c(NC(=O)C2CCCN(S(=O)(=O)c3ccc4c(c3)CCCC(=O)N4)C2)c1 (configuration not stated),6.14% (inactive),
Cc1ccc(Cl)cc1-n1ncc2c(N3CCC(C(N)=O)CC3)ncnc21,-2.86% (inactive),
CC(C)(C)[Si](OCC[C@@H]1C[C@@]1(C)[C@@H](NP(=O)(c1ccccc1)c1ccccc1)c1ccccc1)(c1ccccc1)c1ccccc1,1.82% (inactive),
O=C(Cn1nc(C(F)(F)F)c2c1CCCC2)Nc1ccc(Cl)cc1,-4.17% (inactive),
Cc1ccccc1C(=O)N(Cc1ccc(N(C)C)cc1)CC1CCCO1 (configuration not stated),0.652% (inactive),
CCOc1cccc(C(=O)Nc2nnc(-c3cccs3)s2)c1,,1.51 µM (active)
COc1ccc([C@H]2CC(=O)C=C(/C=C/c3ccccc3)C2)cc1,-29.8% (inactive),
CCc1cc2c(=O)c(-c3ccc(F)cc3)c(C(F)(F)F)oc2cc1OCC(=O)O,-16.5% (inactive),
OC(c1nc2ccc(F)cc2[nH]1)C(O)c1nc2ccc(F)cc2[nH]1 (configuration not stated),-2.89% (inactive),
O=C(CSc1nccn1C1CCCC1)Nc1cc(C(F)(F)F)ccc1Cl,0.704% (inactive),

Structure (SMILES),"activity change, negative = inhibition",Potency
O=C(CN1CCN(S(=O)(=O)c2cccc(Cl)c2)CC1)N1CCCCC1,6.07% (inactive),
CCC(Sc1nc2n[nH]c(C)c2c(=N)n1-c1ccccc1Cl)C(=O)N(CC)CC (configuration not stated),5.14% (inactive),
O=C(NC1CCCCCC1)C1CCN(C(=O)c2ccc(Cl)cc2)CC1,-1.62% (inactive),
O=C(OCC(O)C(O)COC(=O)c1ccccc1)c1ccccc1 (configuration not stated),1.74% (inactive),
CCCOC(=O)C1=C(C)NC2=C(C(=O)C(C(=O)OC)C(C)C2)C1c1ccc(N(C)C)cc1 (configuration not stated),0.124% (inactive),
Cc1ccc2nc(Nc3ccccc3)cc(C)c2c1,,23.9 µM (active)
COc1ccc(C)cc1NC(=O)CCCN1C(=O)NC(C)(C)C1=O,5.36% (inactive),
Cc1ccc2sc(NNC(=O)c3ccc4c(c3)OCCO4)nc2c1C,-4.15% (inactive),
COc1ccccc1N=C1SC(C)CN1C(=O)C1CCC1 (configuration not stated),1.9% (inactive),
CCCC(=O)Nc1cccc(-c2cn3ccsc3n2)c1,,21.3 µM (active)
CCc1cccc(CC)c1NC(=O)COc1ccccc1C(=O)c1cc(C#N)c(=O)n(C2CCCCC2)c1,0.626% (inactive),
CCOC(=O)c1cnc(Nc2nc3ccccc3o2)nc1CSC(=S)N1CCCCC1,,9.53 µM (active)
CCCOC(=O)c1ccc(N2C(=O)c3ccccc3C2=O)cc1,-13% (inactive),
CC(=O)c1cccc(NC(=O)c2cc(C)nn2-c2ccccc2)c1,-9.7% (inactive),
Cc1ccc(C(=O)Cc2nnc(C)s2)cc1,,9.53 µM (active)
CCCCCCOC(=O)NCC(O)c1ccccc1 (configuration not stated),,12 µM (active)
O=C1N=C(N2CCc3ccccc3C2)S/C1=C\c1ccc(O)cc1,,16.9 µM (active)
COc1ccc(OC)c(-n2nnc3c(sc4nc(C)c(Br)c(C)c43)c2=O)c1,-16.1% (inactive),
COc1ccc(CCC(C)N2CCc3ccccc3C2)cc1 (configuration not stated),-0.635% (inactive),
CCOC(=O)c1c(N)c(C#N)nn1-c1ccccc1C(=O)OC,4.06% (inactive),
Cc1ccc(CSc2nc3cccnc3n2Cc2ccc(C(=O)NC3CC3)cc2)cc1,,0.379 µM (active)
Cc1noc2ncnc(NCc3ccccc3Cl)c12,-5.3% (inactive),

Structure (SMILES),"activity change, negative = inhibition",Potency
O=C(CSc1ccc(-c2ccco2)nn1)NCc1ccc2c(c1)OCO2,-18% (inactive),
CC(=O)c1c(C)n(S(=O)(=O)c2ccc(Cl)cc2)c2ccc(NS(=O)(=O)c3ccc(Cl)cc3)cc12,0.804% (inactive),
CC(C)(C)c1nnc(N/N=C/c2ccc(O)cc2)n(N)c1=O,,13.5 µM (active)
COC(=O)Cc1ccc(OC(=O)C2CCN(S(=O)(=O)c3ccc(OC)c(OC)c3)CC2)cc1,1.97% (inactive),
O=[N+]([O-])c1ccc(N=Cc2c(O)ccc3ccccc23)cc1,-8.44% (inactive),
CCc1ccc(NC(=O)CN2C(=O)CSC2=O)cc1,,10.7 µM (active)
CCN1CCC(N(Cc2ccc(F)cc2)C(=O)Nc2cc(C)ccc2C)CC1,-1.66% (inactive),
COc1ccc(C(=O)/C=C/c2cccnc2)c(OC)c1,,19 µM (active)
O=C(CSCc1cnn(-c2ccccc2)c1-n1cccc1)NCc1ccccc1Br,0.796% (inactive),
COC(=O)Cn1cc(/C=C/[N+](=O)[O-])c2ccccc21,-8.37% (inactive),
O=C(Nc1ccccc1)Nc1nnc(COc2ccccc2F)s1,-1.08% (inactive),
CCOc1cccc(C(=O)Nc2cnn(Cc3ccccc3)c2)c1,-18.7% (inactive),
Brc1cccc(-c2nnc3n2CCC3)c1,1.44% (inactive),
COc1ccc(N2C(=O)CCC(C(=O)Nc3ccccn3)C2c2ccc(OC)c(OC)c2)cc1 (configuration not stated),1.04% (inactive),
CCCCc1nn2c(=O)cc(COC(=O)c3ccccc3NC(=O)C(C)(C)C)nc2s1,-3.42% (inactive),
COc1ccc(-c2nnc3n2CCCCC3)cc1,0.399% (inactive),
CS(=O)(=O)c1ccccc1C(=O)Nc1ccc2sccc2c1,1.48% (inactive),
Cc1nn2c(=O)cc(COC(=O)c3ccccc3NC(=O)COc3ccccc3C)nc2s1,-6.91% (inactive),
CC(C)COc1ccc(C(=O)OCC(=O)NCCC2=CCCCC2)cc1,4.98% (inactive),
